RMI FANCM FP – RMI-FANCM interaction inhibition. Fluorescence polarization, RMI core complex with F-MM2 peptide; active compounds read low. hit rate 0.58% among 70,000. FP signal (polarization) at 33 µM; in the data active = FP signal below about 40
* marks the source's active call; other numbers are inactive results; ! = repeats disagree. Many of the other results were omitted from the sample, so hits are more common in it than they were.

SMILES | RMI FANCM FP
CCOC(=O)CCc1c(C(=O)OCC)[nH]c2c1CC(=O)NC2 | 32*
O=C(O)c1cc(=O)c(O)c2c(O)c(O)ccc2c1 | 49
CCOc1cccc2cc(-c3csc(NC(=O)c4ccc(S(=O)(=O)N5CCCc6ccccc65)cc4)n3)oc12 | 54
CC(C)Sc1cc(NCCCO)c([N+](=O)[O-])c2nonc12 | 59
Cc1cccc(CN2CCN(C(c3ccccc3)c3ccc(Cl)cc3)CC2)c1 (stereo not given) | 66
O=C(O)C1=CC(=C(c2ccc(O)c(C(=O)O)c2)c2ccc(O)c(C(=O)O)c2)C=CC1=O | -9*
CCOC(=O)Cn1c(-c2cccnc2)nc(-c2ccccc2)c1-c1ccccc1 | 62
Cc1cccc(-c2nc3scc(CCN)n3n2)c1 | 72
CN(C)c1ccc(/C=C/c2ccncc2)cc1 | 25*
O=C(O)c1ccccc1Nc1ccccc1 | 55
CC1(C)CC(=O)c2c(nc(SCC(=O)c3ccccc3)c(C#N)c2-c2ccccc2)C1 | 104
O=C(Nc1ccc(Cl)c(N2CCCS2(=O)=O)c1)C(=O)NC1CCCC1 | 64
COc1ccc(Cn2cnc3c4ccccc4n(CC(=O)NCc4ccccc4)c3c2=O)cc1 | 101
O=C(Cc1csc(SCc2ccc(Br)cc2)n1)Nc1nccs1 | 21*
CC1=C(C)CC2C(=O)N(C(Cc3ccccc3)C(=O)O)C(=O)C2C1 (stereo not given) | 57
COc1ccc(S(=O)(=O)Nc2ccc3c(c2)C(=O)Nc2ccccc2O3)cc1F | 67
O=C(CC1CCCCN1S(=O)(=O)c1ccc(F)cc1)Nc1ccc(Cl)cc1 (stereo not given) | 70
CC(=O)N1CCN(c2ccc(C=O)cc2)CC1 | 57
CSc1ncnc(SC)c1Br | 48
O=C(CSc1ccc(NC(=O)C2CC2)nn1)Nc1ccc(F)c(Cl)c1 | 101
CCc1nc2sc(C(c3ccc(F)c(F)c3)N3CCN(C(=O)c4ccco4)CC3)c(O)n2n1 (stereo not given) | 55
CCN1CCN(CC(=O)N2CCN(c3ccccc3)CC2)C(=O)C1=O | 56
COC(=O)c1sc(SC)c(C#N)c1-c1ccco1 | 57
COc1ccc(C(CC(=O)NCc2ccccc2)Sc2n[nH]c(-c3ccc(F)cc3)n2)cc1 (stereo not given) | 119
O=C(NCc1ccccn1)Nc1c[nH]c2ccccc12 | 25*
SMILES | RMI FANCM FP
O=C(NCCOc1ccc(F)cc1)c1ccc(S(=O)(=O)N2CCOCC2)cc1 | 61
O=C(CN1CCN(Cc2nc(-c3cccs3)cs2)CC1)Nc1ccccc1 | 60
COC(=O)N1CCc2c(sc(NC(=O)c3ccccc3)c2-c2nc3ccccc3s2)C1 | 70
COc1ccccc1-c1nnc(Nc2nc3ccc(F)cc3s2)o1 | 29*
CCOC(=O)C(C)Oc1ccc(S(N)(=O)=O)cc1 (stereo not given) | 63
Cc1ccc2oc(C(=O)NCCn3c(C)cc4ccccc43)cc2n1 | 26*
CN1CCN(C(c2ccccc2)c2ccccc2)CC1 | 69
Oc1ccc(Br)cc1C=Nc1ccc(F)c(F)c1 | 54
Cc1ccc(-c2ccc(C(=S)N3CCN(c4ccccc4C)CC3)o2)cc1 | 60
O=C1CNC(=S)N1Cc1ccco1 | 51
COC(OC)c1ccc2c(N)c(C(=O)Nc3ccc(C(F)(F)F)cc3)sc2n1 | 39*
CC(C)(C)c1cc(C(c2ccc(Cl)cc2)N2CCN(Cc3ccccc3)CC2)cc(C(C)(C)C)c1O (stereo not given) | 63
COc1ccc(CNCc2ccc(OC)c(OC)c2)cc1C | 46
CCOc1cccc2cc(-c3csc(NC(=O)c4ccc(C(C)=O)cc4)n3)oc12 | 53
COc1ccc(S(=O)(=O)Nc2ccc3c(c2)C(=O)Nc2cc(C)ccc2O3)c(C)c1 | 66
COc1cccc2cc(C(=O)Nc3nnc(-c4ccc5c(c4)OCO5)o3)oc12 | 65
Cc1cc(NC(=O)C(C)(C)Oc2ccc(Cl)cc2)nc2c1c(=O)oc1ccccc12 | 75
O=C(Nc1csc(-c2ccc(Oc3ccc(-c4nc(NC(=O)c5ccc(C(=O)c6ccccc6)cc5)cs4)cc3)cc2)n1)c1ccc(C(=O)c2ccccc2)cc1 | 25*
CSc1scc2c1C(=O)/C(=C/N(C)C)CC2 | 33*
O=C1C=CC(=NS(=O)(=O)c2ccc3ccccc3c2)C=C1 | 37
CCOC(=O)c1c(C)oc2c(F)c(F)c(F)c(F)c12 | 62
CSc1scc2c1-c1nc(SCC(=O)C(C)(C)C)ncc1CC2 | 58
CC(=O)Nc1ccc(OS(=O)(=O)N(C)C)cc1 | 65
C=CCN1CCCC1CNC(=O)c1cc2[nH]nnc2cc1OC (stereo not given) | 61
CC(=O)OC[C@H]1O[C@@H](OCc2ccccc2)[C@H](OC(C)=O)[C@@H](OC(C)=O)[C@@H]1OC(C)=O | 54
SMILES | RMI FANCM FP
Cc1noc(C)c1C=O | 61
c1csc(-c2ccn[nH]2)c1 | 55
FC(F)(F)c1cc(-c2ccc(Cl)cc2)nc2cc(-c3ccccc3)nn12 | 55
Cc1cc(NS(=O)(=O)c2ccc(NC(=O)c3ccc(Br)o3)cc2)no1 | 66
CC1=CC(=NS(=O)(=O)c2cccc([N+](=O)[O-])c2)C=CC1=O | -23*
CCc1ccc(S(=O)(=O)N2CCN(c3ccc(-c4cccs4)nn3)CC2)s1 | 85
CCN1CCc2c(sc(NC(=O)c3ccnn3C)c2C(N)=O)C1 | 68
CC(=O)N1CCc2c(sc(NC(=O)CCSc3ccc(C)cc3)c2C(N)=O)C1 | 56
CCc1nc(C)cn1S(=O)(=O)c1ccc(OC)c(C(C)(C)C)c1 | 61
Cc1ccc(C=Nc2sc(C)c(C)c2C#N)s1 | 62
Cc1cc(C(=O)NCCOc2ccc(F)cc2)ccc1[N+](=O)[O-] | 61
Nc1c(-c2ccccc2)sc2nc(-c3ccccc3)cc[n+]12 | 11*
CC(=O)N1CCc2c(sc(NC(=O)c3c(F)cccc3F)c2-c2nc3ccccc3s2)C1 | 90
O=C(Nc1ncc(Cc2cccc([N+](=O)[O-])c2)s1)C1CC1 | 57
OCCN1CCN(c2cc(-c3ccccc3)nc3c(-c4ccc(Cl)cc4)cnn23)CC1 | 28*
CC(=O)c1ccc(NC(=O)CSc2nc3c(-c4ccccc4)csc3c(=O)n2C)cc1 | 77
COCCN1CCCc2ccc(N)cc21 | -72*
CC12CCC(C1)C(C)(C)C2NC(=O)c1ccc([N+](=O)[O-])cc1 (stereo not given) | 56
O=c1[nH]c2ccccc2c(=O)n1CCNCc1ccccc1 | 55
CN1CCN(c2ccc(CNS(=O)(=O)c3cccc4nonc34)cc2)CC1 | 57
CCOC(=O)c1c(NC(=O)c2cccc(S(=O)(=O)CC)c2)sc(C)c1C | 56
Cn1/c(=N/NC(=O)C2CCCCC2)sc2ccccc21 | 59
CC1(C)CC(=O)c2c(nc(SCC(=O)c3ccc(Cl)c(Cl)c3)c(C#N)c2-c2ccccc2)C1 | 131
Cc1ccc(-n2nnnc2SCC(=O)c2ccccc2)c(C)c1 | 65
O=C(O)c1cccc2c1-c1ccc(I)cc1C2 | 54
SMILES | RMI FANCM FP
CC1(NO)CCCC/C1=N\O (stereo not given) | 56
CCOc1ccc(NC(=O)CSc2nnc(-c3cccn(C)c3=O)n2C)cc1 | 62
CCNc1nc(SCc2ccc([N+](=O)[O-])cc2)nc2sc3c(c12)CCC(C)C3 (stereo not given) | 56
Cc1sc2nc[nH]c(=S)c2c1-c1ccc(Cl)cc1 | 57
O=C(Cc1cc(=O)[nH]c(SCc2cccc(Cl)c2)n1)NCc1ccco1 | 57
CCOC(=O)N1CCN(C(=O)CSc2nc(=O)n3ccc(C)cc3n2)CC1 | 29*
N#Cc1c(N)nc2c(c1-c1ccc(Cl)cc1)CCCC2 | 54
O=C(NCCn1ncc2c(=O)n(Cc3cccc4ccccc34)cnc21)c1ccc2c(c1)OCO2 | 87
Cn1c(=O)cc2c3c(c(NS(=O)(=O)c4ccccc4)ccc31)C(=O)c1ccccc1-2 | 9*
CC(=O)c1cccc(N2C(=O)c3cccc([N+](=O)[O-])c3C2=O)c1 | 29*
O=C(NCCc1ccco1)C(=O)NCC(c1cccs1)S(=O)(=O)c1ccc(Cl)cc1 (stereo not given) | 54
CC(C(=O)O)N1C(=O)/C(=C/C=C/c2ccco2)SC1=S (stereo not given) | 82
O=C(Nc1cccc2c1C(=O)c1ccccc1C2=O)c1cc([N+](=O)[O-])ccc1Cl | 63
CCN1C(=O)c2cccc3c(S(=O)(=O)N4CCN(c5ccccc5F)CC4)ccc1c23 | 58

Compound activity from PubChem.
